# Screening data: PubChem, Broad Institute
# Hits are enriched below; roughly 6.7% of the tested compounds scored in any of these assays.
# C diff HTS: C. difficile growth inhibitors, primary screen, HTS | Clostridium difficile clinical isolate growth, OD600, 24 h; stronger effect = lower value | growth activity, negative = inhibition, % at 16 µg/mL (by protocol) | 86,000 tested, 0.25% active | AID 1259249, 2017;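 active = mean growth activity at or below -80% and every replicate also at or below -80%; inconclusive = mean at or below -80% but some replicate above -80%; inactive = mean growth activity above -80%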
# Pf Dd2 growth: P. falciparum Dd2 growth inhibitors, primary screen, SYBR Green fluorescence, single dose replicates. 72 h; stronger effect = lower value. AID 1159554, 2015. activity change, % at 10 µM. 94,000 tested, 2.3% active; in the data active = activity change below about -80%; inconclusive = no clear call, values can overlap the other calls
# T cruzi growth-1: T. cruzi intracellular proliferation inhibitors, primary screen, cell-based, beta-gal Tulahuen parasites, NIH3T3 host, luminescence | T. cruzi beta-gal in NIH3T3, GalScreen luminescence, 90 h | inhibition, % at 8.34 µM | 77,000 tested, 5.9% active | AID 624255, 2012;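 active = mean inhibition above about 93%, with at least 55% of replicates each passing it, limit read from the data, passing the limit was not always enough; inconclusive = only one of those two conditions holds; inactive = neither condition holds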
# T cruzi growth-2: T. cruzi intracellular proliferation inhibitors, confirmation, cell-based, NIH3T3 host, beta-gal parasite, luminescence, cherry-pick; shares compounds with T cruzi growth-1; T. cruzi beta-gal in NIH3T3, GalScreen luminescence, 90 h; inhibition, % at 8.35 µM; 5,600 tested, 72% active;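 active = mean replicate inhibition above about 95% and at least 55% of replicates individually reaching it, limit read from the data; inconclusive = only one of the two criteria is met; inactive = neither criterion is met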
# T cruzi growth-3: inhibitors of intracellular T. cruzi replication, confirmation, NIH3T3 host cells, beta-gal parasites, cherry-pick, set 2; shares compounds with T cruzi growth-1; T. cruzi beta-gal in NIH3T3, GalScreen luminescence, 90 h; inhibition, % at 2.09 µM; 5,600 tested, 21% active; AID 651740, 2012;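 active = mean inhibition above about 95%, with at least 55% of replicates also reaching it, limit read from the data; inconclusive = meets just one of the two conditions; inactive = meets neither condition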
# 3T3 cytotox: cytotoxicity in mouse NIH/3T3 fibroblasts, confirmation, cytotoxicity control for T. cruzi proliferation inhibitor project, cell-based, cherry-pick, single point. cytotoxicity (signal decrease), % at 8.35 µM. shares compounds with T cruzi growth-1. AID 651742, 2012. 5,600 tested, 14% active. NIH/3T3 viability, CellTiter-Glo ATP luminescence, 90 h;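 active = mean signal decrease across replicates above about 35% based on untreated-well scatter, with enough replicates individually passing, limit read from the data; inconclusive = no rule stated though some were filed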
# 3T3 cytotox 2: NIH/3T3 fibroblast cytotoxicity, confirmation, cytotoxicity control, cell-based, cherry-pick, single point, set 2 | shares compounds with T cruzi growth-1 | NIH/3T3 viability, CellTiter-Glo ATP luminescence, 90 h | inhibition, % at 24.9 µM | 5,600 tested, 56% active | AID 651744, 2012;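 active = mean loss of cell viability signal at or above a set limit, and enough replicates individually reaching it; inconclusive = meets only the mean limit or only the replicate share; inactive = meets neither condition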
# Hits are given with their value; . = inactive; ? = inconclusive; / = no result shown; + = active, no number.
SMILES,C diff HTS,Pf Dd2 growth,T cruzi growth-1,T cruzi growth-2,T cruzi growth-3,3T3 cytotox,3T3 cytotox 2
N#Cc1cccc(-c2ccc([C@H]3[C@H]4CN(C(=O)Nc5ccc(F)cc5)CCCCN4[C@H]3CO)cc2)c1,.,.,100,101,.,.,.
C[C@H](CO)N1C[C@H](C)[C@H](CN(C)C(=O)CC2CC2)Oc2cc(C#CC(C)(C)O)ccc2S1(=O)=O,.,.,.,/,/,/,/
COc1cccc(NC(=O)N[C@H]2CC[C@@H](CC(=O)N3CCCCC3)O[C@@H]2CO)c1,/,.,.,/,/,/,/
CO[C@H]1CN(C)C(=O)c2cc(NS(C)(=O)=O)ccc2OC[C@@H](C)N(CCC(F)(F)F)C[C@@H]1C,/,.,.,/,/,/,/
CCCNC(=O)N1CC2(CCN(C(=O)C3CCC3)CC2)c2c([nH]c3cc(OC)ccc23)[C@@H]1CO,.,.,/,/,/,/,/
O=C(Nc1ccc(F)cc1)N1CC(=O)N2[C@H](CO)[C@@H](c3ccc(-c4ccc(F)cc4)cc3)[C@@H]2C1,.,.,/,/,/,/,/
Cc1ccc(S(=O)(=O)N(C)C[C@@H]2OCCCC[C@@H](C)Oc3ccc(NS(=O)(=O)c4ccc(Cl)cc4)cc3C(=O)N([C@@H](C)CO)C[C@H]2C)cc1,.,.,.,/,/,/,/
C[C@@H]1CN([C@H](C)CO)C(=O)c2cc(C#Cc3ccccc3)cnc2O[C@@H]1CN(C)S(=O)(=O)c1ccccc1F,.,.,.,/,/,/,/
COc1ccc2c3c(n(C)c2c1)[C@@H](CO)N(CC1CC1)CC31CN(C(=O)c2ccc3c(c2)OCO3)C1,.,.,/,/,/,/,/
C[C@@H]1CN([C@H](C)CO)S(=O)(=O)c2ccc(-c3ccc(F)cc3)cc2O[C@@H]1CN(C)C(=O)Nc1ccc(F)cc1,/,.,120,107,.,.,49
Cc1ccc(S(=O)(=O)Nc2ccc3c(c2)C(=O)N([C@H](C)CO)C[C@H](C)[C@@H](CN(C)C(=O)Nc2ccc(C(F)(F)F)cc2)OCCCC[C@@H](C)O3)cc1,.,.,101,105,.,.,.
CCCN1C[C@@H](C)[C@@H](OC)CN(C)C(=O)c2ccc(NC(=O)CC)cc2OC[C@@H]1C,/,/,.,/,/,/,/
CCCN1C[C@@H](C)[C@@H](OC)CN(C)C(=O)c2ccc(NC(=O)Nc3ccccc3F)cc2OC[C@@H]1C,/,.,.,/,/,/,/
COc1ccc(S(=O)(=O)N2CC3(CN(Cc4ccncc4)[C@@H](CO)c4[nH]c5cc(OC)ccc5c43)C2)cc1,/,.,/,/,/,/,/
CC(C)NC(=O)N1[C@H](C#N)[C@@H](c2ccccc2-c2ccc(F)cc2)[C@@H]1CO,.,.,/,/,/,/,/
O=C(C[C@H]1CC[C@H]2[C@@H](COC[C@@H](O)CN2Cc2cc(F)ccc2F)O1)N[C@H]1CCN(Cc2ccccc2)C1,.,.,158,.,.,.,.
COc1cccc(NC(=O)N[C@H]2C=C[C@@H](CC(=O)Nc3ccccc3)O[C@H]2CO)c1,.,.,/,/,/,/,/
COc1ccc(NC(=O)N2CCCCN3[C@H](CO)[C@@H](c4ccc(C#CCC(C)C)cc4)[C@@H]3C2)cc1,.,.,105,106,.,39,104
O=C(C[C@@H]1C=C[C@@H](NC(=O)c2ccc(F)cc2)[C@@H](CO)O1)NCCc1ccncc1,/,.,.,/,/,/,/
C[C@@H]1CN([C@H](C)CO)C(=O)c2cc(NS(C)(=O)=O)ccc2O[C@@H](C)CCCCO[C@H]1CN(C)Cc1ccccc1,.,.,.,/,/,/,/
C[C@H]1CCCCO[C@@H](CN(C)C(=O)CCCN(C)C)[C@@H](C)CN([C@@H](C)CO)C(=O)c2cc(NS(C)(=O)=O)ccc2O1,.,.,.,/,/,/,/
O=S(=O)(Cc1ccccc1)N1CCCCN2[C@H](C1)[C@H](c1ccc(-c3cccnc3)cc1)[C@@H]2CO,.,.,98,.,.,.,.
O=C(C[C@@H]1CC[C@@H](NS(=O)(=O)c2ccc(F)cc2)[C@@H](CO)O1)N1CCC(Cc2ccccc2)CC1,.,.,.,/,/,/,/
COCC(=O)Nc1ccc2c(c1)[C@@H]1C[C@@H](CC(=O)NCc3ccccc3OC)O[C@@H](CO)[C@@H]1O2,.,.,.,/,/,/,/
COc1ccccc1-c1cnc2c(c1)C(=O)N([C@H](C)CO)C[C@@H](C)[C@H](CN(C)C(C)=O)O2,.,.,.,/,/,/,/
SMILES,C diff HTS,Pf Dd2 growth,T cruzi growth-1,T cruzi growth-2,T cruzi growth-3,3T3 cytotox,3T3 cytotox 2
Cc1ccc(S(=O)(=O)Nc2ccc3c(c2)C(=O)N([C@@H](C)CO)C[C@H](C)[C@H](CN(C)S(=O)(=O)c2ccccc2)OCCCC[C@@H](C)O3)cc1,.,.,105,106,.,.,53
COc1ccccc1-c1cnc2c(c1)C(=O)N([C@H](C)CO)C[C@@H](C)[C@@H](CN(C)C(C)=O)O2,.,.,99,?,.,.,.
CC(C)NC(=O)N(C)C[C@H]1Oc2cc(C#Cc3cccc(F)c3)ccc2S(=O)(=O)N([C@@H](C)CO)C[C@H]1C,.,.,.,/,/,/,/
C[C@@H]1CN([C@@H](C)CO)S(=O)(=O)c2ccc(C#CCC3CCCC3)cc2O[C@H]1CN(C)C,.,.,.,/,/,/,/
CC(=O)N1CC[C@@H]2[C@H]1c1cc(-c3ccc(C#N)cc3)ccc1N(C)[C@H]2CO,.,.,.,/,/,/,/
CO[C@H](CN(C)C(=O)Nc1ccc(C(F)(F)F)cc1)[C@@H](C)CN(Cc1ccccc1Cl)[C@H](C)CO,/,.,97.7,103.4,.,45.1,103.1
CO[C@H]1CN(C)C(=O)c2cc(NC(C)=O)ccc2OC[C@@H](C)N(C(=O)C2CC2)C[C@H]1C,.,.,.,/,/,/,/
O=C(C[C@H]1C=C[C@H](NC(=O)C2CCC2)[C@H](CO)O1)NCc1ccncc1,.,.,.,/,/,/,/
C[C@H](CO)N1C[C@H](C)[C@H](CN(C)C(=O)[C@H](Cc2ccccc2)N(C)C)OCc2ccccc2-c2c(n(C)c3ccccc23)C1=O,.,.,?,.,.,.,?
O=C(NC1CCCCC1)N1CC(=O)N2[C@@H](CO)[C@@H](c3ccc(-c4cccnc4)cc3)[C@@H]2C1,.,.,/,/,/,/,/
C[C@H](CO)N1C[C@H](C)[C@H](CN(C)S(=O)(=O)c2cccc(F)c2)Oc2cc(Br)ccc2S1(=O)=O,.,.,116.7,105.6,.,.,48.5
C/C=C/c1ccc2c(c1)O[C@@H](CN(C)Cc1ccncc1)[C@@H](C)CN([C@@H](C)CO)S2(=O)=O,.,.,109,96,101,.,29
